BRCA1 expr up: qHTS Assay to Identify Small Molecule Activators of BRCA1 Expression | MCF7-BRCA1-FFLuc reporter, luminescence, 48 h; response scale: scaled: vehicle 0%, 10 µM genistein 100% | Potency, µM (highest dose often 46.1 µM), for inactives: at the top dose activation, actives largely listed as activators | 1.1% of 380,000 active | AID 624202, 2012; also: nearly all actives have a fitted effect of over 80% in size
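MCF7-BRCA1-FFLuc, 2000 cells/well; 2 h attach, 37 °C/5% CO2; compound 48 h; luciferase substrate 15 min; luminescence end-point. Norm. to genistein 10 microM max activation and DMSO; concentration-response curves fitted.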
EPAC2 agonist: qHTS for Agonist of cAMP-regulated guanine nucleotide exchange factor 4 (EPAC2): primary screen. Rap guanine nucleotide exchange factor 4 (Homo sapiens), Q8WZA2. EPAC2 activation, biochemical qHTS; response scale: 100% = 6.5 mM cAMP response. Potency, µM (highest dose often 154 µM), for inactives: top-dose activation, hits mostly activators. 0.079% of 360,000 active; also: nearly all actives have a fitted effect of over 50% in size
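In this primary screen, activation is scored as increased exchange of BODIPY-GDP from Rap1B by 100 nM EPAC2, with 50 uM GDP as competitor. Signal is normalized to the 6.5 mM cAMP agonist control.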
EPAC2 antagonist: qHTS for Antagonist of cAMP-regulated guanine nucleotide exchange factor 2 (EPAC2): primary screen. Rap guanine nucleotide exchange factor 4 (Homo sapiens), Q8WZA2. EPAC2 GEF exchange of Rap1B-BODIPY-GDP, fluorescence. Potency, µM (top dose mostly 114 µM), for the others: at the highest dose activity, negative = inhibition, usual class: inhibitors. 0.18% of 360,000 active; also: % is scaled to controls: 0 for no effect and ±100 for the full control effect; nearly all actives have a fitted effect of over 45% in size
EPAC1 antagonist: qHTS for Antagonist of cAMP-regulated guanine nucleotide exchange factor 3 (EPAC1): primary screen. EPAC1 GEF assay, Rap1b-BODIPY-GDP exchange fluorescence. Potency, µM (highest dose often 115 µM), without a hit: at the top dose activity change, negative = inhibition, hits mostly inhibitors. 0.14% of 360,000 active;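 also: plate controls were vehicle for no effect and positive control for full effect; nearly all actives have a fitted effect of over 50% in size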
EPAC1 ag: qHTS for Agonist of cAMP-regulated guanine nucleotide exchange factor 3 (EPAC1): primary screen. AID 720707, 2013. EPAC1 agonist qHTS, biochemical assay; response scale: 100% = response to 6.5 mM cAMP. Rap guanine nucleotide exchange factor 3 (Homo sapiens), O95398. 0.073% of 360,000 active. Potency, µM (doses to about 154 µM), for inactives: at the top dose activation, usual class: activators; also: nearly all actives have a fitted effect of over 60% in size
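Normalized to 6.5 mM cAMP, activity reflects EPAC1-catalysed release of BODIPY-GDP from Rap1B, followed kinetically over 30 min at 480 nm excitation, 540 nm emission. Reaction contained 100 nM EPAC1, 250 nM Rap1B-BODIPY-GDP, 50 uM GDP.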
RGS4 inhibitor: Inhibitors of Regulator of G Protein Signaling (RGS) 4: qHTS; Transcreener GDP fluorescence polarization, RGS4-accelerated GTP hydrolysis; AID 504845, 2011; 0.039% of 390,000 active; Potency, µM (titrated, usually from 114 µM), for inactives: at the highest dose activity change, negative = inhibition, hits mostly inhibitors; also: % is scaled to controls: 0 for no effect and ±100 for the full control effect; nearly all actives have a fitted effect of over 75% in size
Target sequence (P49798 whole entry, looked up): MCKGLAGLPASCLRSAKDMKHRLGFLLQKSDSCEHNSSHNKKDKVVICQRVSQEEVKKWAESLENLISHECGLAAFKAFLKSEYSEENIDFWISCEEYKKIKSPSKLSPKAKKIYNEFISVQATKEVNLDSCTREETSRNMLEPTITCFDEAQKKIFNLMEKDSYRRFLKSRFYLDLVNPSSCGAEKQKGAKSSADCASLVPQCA
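MLSMR compounds (23 nl, pin-transferred) preincubated 10 min at room temperature with a 500nM (2x) first reagent, then RGS4 at 900nM (2x) plus Transcreener GDP mix added; fluorescence polarization (620/688 nm) read before and after 90 min at 30 °C.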
* hit, by the source's call; [ ] = dose if it differs, or a comment. Rows were chosen to be rich in hits. Some 1.3% of all compounds tested hit in one or more screens of this group. Calls follow the shape of the dose curve; as a rule, active = well fitted curve in the direction sought with a large enough effect; inconclusive = small, poorly fitted or top-dose-only effect, or another doubt; inactive = no such curve, though single readings can be large; an effect the other way counts as inactive or inconclusive. Potency is read from the fitted curve at half-maximal effect.

Results for COC(=O)Cc1[nH]c(Cl)nc1C(N)=O ?
BRCA1 expr up: 33%; EPAC2 agonist: 5%; EPAC2 antagonist: -2%; EPAC1 antagonist: -5%; EPAC1 ag: 5%; RGS4 inhibitor: 16%

How did N/C(=N\OC(=O)COc1ccccc1)c1ccccn1 do in these assays?
BRCA1 expr up: 13µM*; EPAC2 agonist: 11%; EPAC2 antagonist: 9%[57.1 µM]; EPAC1 antagonist: 1%; EPAC1 ag: 13%; RGS4 inhibitor: 13%

Results for CN(C)C(=O)COc1ccc2cc(-c3ccccc3)c(=O)oc2c1 ?
BRCA1 expr up: 11µM*; EPAC2 agonist: 0%; EPAC2 antagonist: 8%; EPAC1 antagonist: 2%; EPAC1 ag: 2%; RGS4 inhibitor: 16%

Results for COc1ccc(-c2nnc(SC(C)C(=O)Nc3ccc4c(c3)OCCO4)o2)cc1 (configuration not stated) ?
BRCA1 expr up: 10µM*; EPAC2 agonist: 6%; EPAC2 antagonist: -6%; EPAC1 antagonist: -7%; EPAC1 ag: 6%; RGS4 inhibitor: 0%

What do the screens show for `N#CC1=C(N)SC(N)=C(C#N)C1c1cccc(Oc2ccccc2)c1`?
BRCA1 expr up: -13%; EPAC2 agonist: 6%; EPAC2 antagonist: 50µM*; EPAC1 antagonist: -8%; EPAC1 ag: 17%; RGS4 inhibitor: inconclusive

What do the screens show for `COc1ccc2sc(NC(=O)CC(C)C)nc2c1`?
BRCA1 expr up: 5.6µM*; EPAC2 agonist: 10%; EPAC2 antagonist: 0%; EPAC1 antagonist: 0%; EPAC1 ag: 4%; RGS4 inhibitor: 16%

How did O=S(=O)(c1ccc(-c2nc3ccccc3s2)cc1)N1CCCC1 do in these assays?
BRCA1 expr up: 2.5µM*; EPAC2 agonist: -1%; EPAC2 antagonist: 3%; EPAC1 antagonist: -2%; EPAC1 ag: 10%; RGS4 inhibitor: 2%

How did CCc1cc2c(=O)n(-c3ccccc3)cnc2s1 do in these assays?
BRCA1 expr up: 18µM*; EPAC2 agonist: -4%; EPAC2 antagonist: -2%; EPAC1 antagonist: -1%; EPAC1 ag: -16%; RGS4 inhibitor: -21%

What do the screens show for `COc1ccc(OCC(=O)Nc2nc3c(s2)CCCC3)cc1`?
BRCA1 expr up: 60%; EPAC2 agonist: 18%; EPAC2 antagonist: 4%; EPAC1 antagonist: -5%; EPAC1 ag: 9%; RGS4 inhibitor: -12%

How did COc1ccc(-c2nnc(-c3cccnc3)o2)cc1OC do in these assays?
BRCA1 expr up: 90%; EPAC2 agonist: 8%; EPAC2 antagonist: 18%; EPAC1 antagonist: 10%; EPAC1 ag: -8%; RGS4 inhibitor: -29%

How did Cc1ccsc1C(=O)N1CCc2ccccc2C1 do in these assays?
BRCA1 expr up: 85%; EPAC2 agonist: 6%; EPAC2 antagonist: -2%; EPAC1 antagonist: -5%; EPAC1 ag: 5%; RGS4 inhibitor: 31%

Results for CSc1nc(C)cc(C)c1S(=O)(=O)c1ccccc1C ?
BRCA1 expr up: -10%; EPAC2 agonist: 21%; EPAC2 antagonist: 35µM*; EPAC1 antagonist: -17%; EPAC1 ag: 13%; RGS4 inhibitor: 4%

Results for O=C(c1cccs1)N1CCCc2cc(NS(=O)(=O)c3cc(F)ccc3F)ccc21 ?
RGS4 inhibitor: 6%

What do the screens show for `COCCNc1c(-c2cc3ccc(C)c(C)c3[nH]c2=O)nc2ccccn12`?
BRCA1 expr up: 2.2µM*; EPAC2 agonist: 0%; EPAC2 antagonist: -4%; EPAC1 antagonist: -5%; EPAC1 ag: 4%; RGS4 inhibitor: -3%

Results for CCOc1ncccc1C(=O)OCC(=O)c1cc(C)n(Cc2ccco2)c1C ?
BRCA1 expr up: 74%; EPAC2 agonist: 2%; EPAC2 antagonist: -3%; EPAC1 antagonist: 7%; EPAC1 ag: 4%; RGS4 inhibitor: -4%

What do the screens show for `O=C(Nc1ccc2ncccc2c1)c1ccccc1Br`?
BRCA1 expr up: 7.1µM*; EPAC2 agonist: -2%; EPAC2 antagonist: 14%; EPAC1 antagonist: -11%; EPAC1 ag: -3%; RGS4 inhibitor: inconclusive

Results for CC1Cc2nc(SCC(=O)Nc3ccc4c(c3)OCCO4)n(C)c(=O)c2S1 (configuration not stated) ?
BRCA1 expr up: -3%; EPAC2 agonist: 3%; EPAC2 antagonist: -2%; EPAC1 antagonist: 19%; EPAC1 ag: -3%; RGS4 inhibitor: 1%

Results for CCC(C(=O)NC1CCCC1)N(C(=O)c1snc(C(N)=O)c1N)c1ccc(OC)c(OC)c1 (configuration not stated) ?
BRCA1 expr up: 2%; EPAC2 agonist: 4%; EPAC2 antagonist: -5%; EPAC1 antagonist: 4%; EPAC1 ag: 12%; RGS4 inhibitor: 7%

Results for O=C(NCCSc1ccccc1)c1ccc(Br)cc1 ?
BRCA1 expr up: inconclusive; EPAC2 agonist: 7%; EPAC2 antagonist: 0%; EPAC1 antagonist: -2%; EPAC1 ag: 0%; RGS4 inhibitor: 18%

What do the screens show for `COCC(=O)Oc1c(Sc2ccccc2[N+](=O)[O-])c(C)nn1C(C)(C)C`?
BRCA1 expr up: -38%; EPAC2 agonist: -10%; EPAC2 antagonist: 56µM*; EPAC1 antagonist: -4%; EPAC1 ag: -4%; RGS4 inhibitor: -28%

How did CN1C[C@@H]2C(c3ccccc3)C3(c4cccnc4)CC2(C3)[C@H]1c1ccccc1 (some centres not stated) do in these assays?
BRCA1 expr up: 4%; EPAC2 agonist: 11%; EPAC2 antagonist: 11%; EPAC1 antagonist: -10%; EPAC1 ag: -12%; RGS4 inhibitor: 2%

How did Cc1nc(CN(C)C(=O)c2cc(COc3c(F)cccc3F)on2)cs1 do in these assays?
BRCA1 expr up: 35%; EPAC2 agonist: 5%; EPAC2 antagonist: 3%; EPAC1 antagonist: -10%; EPAC1 ag: -1%; RGS4 inhibitor: -14%

How did CC(C)(C)C(=O)/C=C/Nc1ccccc1O do in these assays?
BRCA1 expr up: -39%; EPAC2 agonist: -5%; EPAC2 antagonist: -2%; EPAC1 antagonist: 7%; EPAC1 ag: 1%; RGS4 inhibitor: -36%

Compound activity from PubChem BioAssay.
